Among all 360,000 compounds or so, about 2,600 (0.72%) were called active. This is one part of a sample in which actives are shown more often than they occur. A number with no mark means an inactive call.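 Rule for the calls: active = inhibition above its plate's cutoff, the mean inhibition of sample wells plus 3 SD (cut at about 27% in these data); inactive = the rest.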
The compounds below were run against Muscarinic acetylcholine receptor M4 (Homo sapiens) (UniProt P08173) (assay: human M4 muscarinic receptor antagonists, primary screen, CHO cells, Fluo-8 calcium fluorescence (AID 624125;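 note: 0% = acetylcholine EC80 with DMSO and 100% = DMSO without agonist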)). Conditions: CHO-hM4 cells, ACh EC80, Fluo-8 calcium fluorescence; at 3 µM; active compounds read high.
Chain of Muscarinic acetylcholine receptor M4 (Homo sapiens) (P08173 whole entry, looked up): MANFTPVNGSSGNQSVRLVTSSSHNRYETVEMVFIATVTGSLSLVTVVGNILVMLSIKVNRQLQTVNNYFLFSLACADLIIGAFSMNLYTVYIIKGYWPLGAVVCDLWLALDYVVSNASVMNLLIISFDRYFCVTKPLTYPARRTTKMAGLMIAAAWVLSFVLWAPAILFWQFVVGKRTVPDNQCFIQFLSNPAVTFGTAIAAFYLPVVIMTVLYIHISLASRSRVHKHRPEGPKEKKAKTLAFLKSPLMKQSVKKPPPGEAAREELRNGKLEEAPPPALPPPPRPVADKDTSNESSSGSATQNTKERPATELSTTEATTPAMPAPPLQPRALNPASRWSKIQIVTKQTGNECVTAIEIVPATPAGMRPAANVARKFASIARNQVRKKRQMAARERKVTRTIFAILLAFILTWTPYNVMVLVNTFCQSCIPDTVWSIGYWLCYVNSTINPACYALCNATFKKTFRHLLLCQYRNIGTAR
With `COc1ccc(OC)c(/C=N/NC(=O)c2ccc[n+](CC(=O)c3ccccc3)c2)c1` the inhibition was -5.54%. For `c1ccc2cc3[nH]c(CN4CCCCC4)nc3cc2c1`, the inhibition was -0.37%. Compound `COc1ccc(Cl)cc1C=CC=NNC(=O)c1ccncc1` has an inhibition of -14.8%. `COc1cc(C(=O)NCc2ccc(-n3cccc3)cc2)cc(OC)c1OC` showed an inhibition of 9.05%. With `CCN(CC)N=Nc1cccc(NC(C)=O)c1` the inhibition was 5.94%. In the case of `O=[N+]([O-])/C=C/c1ccc2c(ccn2Cc2ccccc2)c1`, the inhibition is reported as 51% (active). In the case of `CCNS(=O)(=O)c1ccc(NC(=O)Nc2cccc(C(F)(F)F)c2)cc1`, the inhibition is reported as 30.8% (active). Work on `Cc1ccc(C(=O)N2CCCc3ccccc32)c(Cl)c1` yielded an inhibition of -5.91%. In the case of `CC12CN(Cc3ccccc3)CC(C)(CN(Cc3ccccc3)C1)C2=NO`, the inhibition is reported as 31.4% (active). With `O=C(N/N=C/c1sc(N2CCCCC2)nc1-c1cccs1)c1cccnc1` the inhibition was -11.5%. With `Cn1cnnc1Sc1ccc(CN2CCN(C3CCCC3)C(CCO)C2)o1` (configuration not stated) the inhibition was 42.6% (active). Compound `Cc1cc([N+](=O)[O-])c(NC2CCCCC2)c([N+](=O)[O-])c1` has an inhibition of 7.51%. In the case of `Cn1nccc1C(=O)NC1CCCc2c1cnn2-c1ccc(F)cc1F` (configuration not stated), the inhibition is reported as 4.7%. In the case of `CC(=O)c1c(C)[nH]c(C(=O)COC(=O)c2cccc(S(=O)(=O)N(C)c3ccccc3)c2)c1C`, the inhibition is reported as 54.5% (active). `Cc1ccc(S(=O)(=O)N2CCN(C(=O)COC(=O)CNC(=O)c3ccc(C(C)(C)C)cc3)CC2)c(C)c1` showed an inhibition of 1.62%. `CCOC(=O)C1=CC[C@@H](c2ccccc2)N(S(=O)(=O)c2ccc(C)cc2)[C@H]1c1ccc(CC)cc1` gave an inhibition of -16.5%. Compound `CCOC(=O)N1CCN(C(=O)c2ccc3c(c2)N(Cc2ccc(C)cc2)CCS3)CC1` has an inhibition of -7.97%. For `N=c1c2c3c(sc2nc2n1CCCCC2)CCCC3`, the inhibition was 46.3% (active). `Fc1ccccc1COc1ccccc1CNCc1ccncc1` gave an inhibition of -4.74%. With `Cc1ccc(S(=O)(=O)N2CCCC(C(=O)N3CCN(C)CC3)C2)cc1` (configuration not stated) the inhibition was 11.1%. Work on `COc1cccc(CNc2nc(NCc3ccccc3OC)nc3ccsc23)c1` yielded an inhibition of 13.8%. Compound `CC12CCCCC1=CC(=O)CC2` (configuration not stated) has an inhibition of 2.52%. With `O=C(c1ccccn1)c1ncc(C(F)(F)F)cc1Cl` the inhibition was 9.21%. Compound `Cc1nc2c(OCc3cccc(Cl)c3)cccn2c1N(C)CC1CC1` has an inhibition of 8.19%. Work on `CCc1ccccc1NC(=O)CN(C)C(=O)COc1ccc(C)nc1[N+](=O)[O-]` yielded an inhibition of -2.74%. `C=CCNC(=S)/N=c1/ccccn1Cc1ccccc1` gave an inhibition of 11.8%. In the case of `O=C1C2(c3ccccc3)CN(CCCO)CC1(c1ccccc1)CN(CCCO)C2`, the inhibition is reported as 4.09%. `O=C(OCc1nnc(-c2ccccc2)o1)c1ccc2c(c1)C(=O)N(CCc1ccccc1)C2=O` gave an inhibition of -2.43%. `CCOCCCNC(=O)C(NC(=O)c1ccc(=O)[nH]c1)c1ccc(C)cc1` (configuration not stated) was tested, and the inhibition was -5.59%. With `CC(=O)c1c(C)[nH]c(C(=O)OCC(=O)Nc2c(C)cccc2C)c1C` the inhibition was 4.68%. In the case of `CCOC(=O)C1CCN(C(=O)Cn2nc(C)c3c(C)n(-c4ccccc4)nc3c2=O)CC1`, the inhibition is reported as 9.38%. For `CN(C(=O)CN1C(=O)/C(=C/c2ccc(Cl)cc2)SC1=S)C1CCS(=O)(=O)C1` (configuration not stated), the inhibition was -3.95%. `CC(C(=O)Nc1ccc(S(=O)(=O)N2CCCC2)cc1)N(C)Cc1ccc(F)cc1` (configuration not stated) gave an inhibition of -3.14%. With `CCOC(=O)C(CC)Sc1ncnc2c1nnn2-c1ccc(F)cc1` (configuration not stated) the inhibition was -1.34%. `Cc1ccc(C(=O)NCC(=O)OCc2nnc(-c3ccccc3)o2)cc1` gave an inhibition of 8.37%. In the case of `CC(=O)N1CCc2c(sc(NC(=O)CCS(=O)(=O)c3ccc(C)cc3)c2C(N)=O)C1`, the inhibition is reported as -0.18%. Work on `COc1ccccc1NC(=O)COC(=O)Cc1ccc(S(=O)(=O)N2CCCCC2)s1` yielded an inhibition of -3.41%. Compound `CCN(CC(=O)NCc1cccs1)S(=O)(=O)c1ccc(NC(C)=O)cc1` has an inhibition of 16.2%. For `CSc1ccccc1NC(=O)c1ccc2c(c1)CCN2S(C)(=O)=O`, the inhibition was -5.17%. `CCNS(=O)(=O)c1ccc(NC(=O)c2cncc(Br)c2)cc1` gave an inhibition of -2.17%. `CCCCN(CC(=O)Nc1cccc(S(=O)(=O)N2CCCC2)c1)Cc1nc2ccccc2c(=O)[nH]1` was tested, and the inhibition was 15.9%. With `CCc1cc(C(=O)OC)c(NC(=O)CC2Sc3ccc(C(F)(F)F)cc3NC2=O)s1` (configuration not stated) the inhibition was 0.19%. Work on `CN(Cc1ccc(F)cc1Cl)S(=O)(=O)c1cccs1` yielded an inhibition of -1.2%. With `CN(O)C(=S)c1ccccc1` the inhibition was 31.7% (active). `CC1CCc2c(sc3c2C2=NS(=O)(=O)CCN2C=N3)C1` (configuration not stated) was tested, and the inhibition was -3.55%. Compound `COc1cccc(CC(=O)N2CCCC(CCC(=O)N3CCN(c4ccccn4)CC3)C2)c1` (configuration not stated) has an inhibition of -6.8%. For `O=C1CCc2cc(S(=O)(=O)Nc3ccc(C(F)(F)F)cc3)cc3c2N1CC3`, the inhibition was -14.8%. `Cc1ccc(C(=O)NC(=S)Nc2ccc3[nH]c(=O)[nH]c3c2)cc1C` gave an inhibition of -8.35%. `Cc1cc(=O)n2nc(N3CCCC3C(=O)NCCCN3CC(C)CC(C)C3)sc2n1` (configuration not stated) was tested, and the inhibition was -11.3%. `Cc1ccc(C)c(N2CCN(C(=O)CCc3nc(-c4cccc(C(F)(F)F)c4)no3)CC2)c1` showed an inhibition of -9.53%. `Cc1ccc(S(=O)(=O)N(CC(=O)NCCSC2CCCCC2)c2ccccc2F)cc1` gave an inhibition of -2.75%. For `COc1ccc(C(=O)O)cc1S(=O)(=O)NCc1cccnc1`, the inhibition was -5.56%. With `Cc1ccc(C2Nc3ccccc3C(=O)N2CCN2CCNC2=O)cc1` (configuration not stated) the inhibition was -5.69%. Work on `CCC(Sc1nncn1C)C(=O)Nc1nnc(-c2ccc(Cl)cc2)s1` (configuration not stated) yielded an inhibition of -32.3%. With `Cc1cc(CN(C)C(=O)c2cc(COc3ccc(C)c(C)c3)on2)n[nH]1` the inhibition was -2.16%. In the case of `COC(=O)c1cc(NC(=O)CN2CCN(C(C)=O)CC2)cc(C(=O)OC)c1`, the inhibition is reported as 1.81%. `CCC(C)NCCOCCOc1ccc(Br)cc1C` (configuration not stated) gave an inhibition of 6.84%. With `O=C(CN1CCCCCC1)N1c2ccccc2Sc2ccc(C(F)(F)F)cc21` the inhibition was 98% (active). In the case of `CCCN(CCc1ccccc1)C1CCc2c(O)cccc2C1` (configuration not stated), the inhibition is reported as 50.8% (active). `C=C(C)c1cccc(C(C)(C)NC(=O)NCCN(CC)CC)c1` was tested, and the inhibition was 61.6% (active). With `CCCCN1C(=O)/C(=C2/C=CC=CN2C)SC1=S` the inhibition was 28.7% (active). Compound `COc1cc2c3c(c1)/C(=C1/SC(=S)NC1=O)C(=O)N3C(C)(C)C=C2C` has an inhibition of 9.66%. With `CC(C)CCNC(=O)c1[nH]c(C(F)(F)F)nc1-c1ccccc1` the inhibition was 2.39%. `COc1ccc(NC(=O)N(C)C[C@@H]2OCc3cn(nn3)CCCC(=O)N([C@H](C)CO)C[C@H]2C)c(OC)c1` was tested, and the inhibition was 8.28%. Work on `COc1cccc(CC(=NO)c2cccc(OC)c2)c1` yielded an inhibition of -5.79%. For `CN1CCC[C@@H]1CCO[C@](C)(c1ccccc1)c1ccc(Cl)cc1`, the inhibition was 97.7% (active). `O=C(CNS(=O)(=O)c1ccc2c(c1)OCCCO2)N1CCN(c2ccc(F)cc2)CC1` was tested, and the inhibition was -7.25%. In the case of `COc1ccc(CC(=O)Nc2c3c(nn2-c2cccc(Cl)c2)CS(=O)C3)cc1` (configuration not stated), the inhibition is reported as 3.64%. `Cc1sc2ncnc(N3CCC(C(=O)Nc4ccc(F)cc4Cl)CC3)c2c1C` was tested, and the inhibition was 46.6% (active). `Cc1ccc(C)c(N2CCN(C(=O)CCCCCn3c(=S)[nH]c4ccc(N5CCOCC5)cc4c3=O)CC2)c1` was tested, and the inhibition was 33.6% (active). `CN(Cc1c(F)cccc1Cl)S(=O)(=O)c1cccs1` showed an inhibition of -12.9%. Work on `Cc1ccc(NC(=O)COC(=O)C2C3CC4OC(=O)C2C4C3)cc1Cl` (configuration not stated) yielded an inhibition of 15.9%. With `O=C(Cc1ccc(Cl)cc1)NC(=S)Nc1ccccc1O` the inhibition was 59% (active). `Cc1sc2ncnc(N3CCC(C(=O)Nc4nc5ccc(Cl)cc5s4)CC3)c2c1C` was tested, and the inhibition was -9.33%. `COC(=O)c1ccc(CNC(=O)c2ccc(S(=O)(=O)N3CCCCCC3)cc2)cc1` gave an inhibition of 5.81%. For `Cc1ccc(N(Cc2ccc(C(=O)Nc3ccccc3C(=O)NCc3ccco3)cc2)S(C)(=O)=O)cc1C`, the inhibition was 39.7% (active). With `COc1cc(OC)c2ccc(=O)oc2c1C(CCN1CCN(c2ccccc2)CC1)c1ccc2c(c1)OCO2` (configuration not stated) the inhibition was 4.01%. In the case of `O=C(OC1CC2CC1[C@H]1CCCCN1C2=O)N1CCOCC1` (some centres not stated), the inhibition is reported as -3.15%. With `N/C(=N\OC(=O)CCCC(=O)O)c1ncc(C(F)(F)F)cc1Cl` the inhibition was 3.64%. `CCOc1cc(-c2noc(CCCC(=O)NC3CCCCC3)n2)ccc1OC` was tested, and the inhibition was -15.3%. With `CN(C(=O)CSc1nnc(-c2ccc3c(c2)OCO3)o1)C1CCS(=O)(=O)C1` (configuration not stated) the inhibition was 0.5%. Work on `O=C(/C=C/c1ccc(Cl)cc1)Nc1ccc(S(=O)(=O)Nc2ncccn2)cc1` yielded an inhibition of 0.88%. For `Cc1cc(OCCN2CCCC2)cc(C(C)C)c1`, the inhibition was 33% (active). In the case of `CCN1CCN(C(=O)c2ccc(CN(c3ccc(C)c(C)c3)S(C)(=O)=O)cc2)CC1`, the inhibition is reported as -4.91%. In the case of `COc1ccc(COC(=O)c2n[nH]c3ccccc23)cc1F`, the inhibition is reported as 3.64%. In the case of `CCCCCCC(O)(CCN1CCCCC1)c1ccccc1` (configuration not stated), the inhibition is reported as 88.2% (active). With `CN(C)C1=NC[C@H](Cc2ccccc2)N1CCc1ccc(F)cc1` the inhibition was -0.99%.

Source: PubChem BioAssay AID624125 (The Scripps Research Institute Molecular Screening Center, 2012)
